Our source for the growth values is PubChem BioAssay (NCI).

Structures are written as SMILES. About 83,000 compounds went through this panel and 20% of them were active in at least one assay; those are over-represented in the sample as a whole.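 48-hour exposure, single concentration, 96-well plates; percent growth endpoint where 0 means no net growth. Active: below 10.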 Values without a mark were called inactive. Activity calls are given as the source filed them.

Test systems include NCI-H23 lung; NCI-H226 lung; NCI-H322M lung; HOP-62 NSCLC; NCI-H460 lung; NCI-H522 lung; A549/ATCC NSCLC; 786-0 renal; COLO 205 colon; DU-145 prostate.
Assay in all cases: NCI-60 one-dose screen, 48 h (100 = growth as untreated, 0 = no growth, -100 = all killed)
What all share (conditions): 10 µM

On to `ClCCOCCn1cnc2c(Cl)nc(Cl)nc21`, for which the growth was 55.1% in the experiment with NCI-H23 lung; 74.8% in the experiment with NCI-H226 lung; 89.9% with NCI-H322M lung; 88.6% with HOP-62 NSCLC; 28.5% in the experiment on NCI-H460 lung; 60.1% in the experiment on NCI-H522 lung. The growth is 60.7% with A549/ATCC NSCLC, 87.6% in the experiment on 786-0 renal, 88.1% in the experiment with COLO 205 colon and -5.51% (active) with DU-145 prostate.
Take `O=C1/C(=C\c2ccc(F)cc2)CN(C(=O)c2ccccc2F)C/C1=C\c1ccc(F)cc1`: the growth with NCI-H23 lung was 16.4%; in the experiment on NCI-H226 lung, -32.9% (active); in the experiment on NCI-H322M lung it was 77.6%; in the experiment on HOP-62 NSCLC it was -15.5% (active); in the experiment on NCI-H460 lung, 17.8%; in the experiment on NCI-H522 lung, -69.5% (active). In addition, the growth in the experiment with A549/ATCC NSCLC is 12.9%; in the experiment on 786-0 renal, -51% (active); in the experiment with COLO 205 colon, -42.9% (active); in the experiment on DU-145 prostate, -10.4% (active).
For the molecule `C/C(=N\Nc1nc2ccccc2s1)c1ccncn1`, the growth with NCI-H23 lung was 42.3%; with NCI-H226 lung it was 41.9%; in the experiment on NCI-H322M lung, 46.2%; with HOP-62 NSCLC, 41.3%; with NCI-H460 lung, 23.2%; in the experiment on NCI-H522 lung, 4.38% (active). For the same molecule, the growth is 50.6% with A549/ATCC NSCLC, 38.3% in the experiment on 786-0 renal, 7.12% (active) in the experiment on COLO 205 colon and 28.3% in the experiment on DU-145 prostate.
On to `CCOC(=O)N/N=C\C(C)=N\NC(=O)OCC`, for which the growth in the experiment on NCI-H23 lung was 101%; with NCI-H226 lung, 119%; in the experiment with NCI-H322M lung it was 89.5%; in the experiment on HOP-62 NSCLC, 96.3%; in the experiment on NCI-H460 lung, 102%; in the experiment on NCI-H522 lung, 89.2%. Moreover, the growth was 92.6% in the experiment on A549/ATCC NSCLC, 101% with 786-0 renal, 114% with COLO 205 colon and 106% with DU-145 prostate.
In the case of `COc1cc(Cl)cc(-c2nn(-c3cccc(NC(=O)Nc4ccc(Cl)c(Cl)c4)c3)cc2-c2ccncc2)c1`, the growth is 5.72% (active) with NCI-H23 lung; 7.27% (active) with NCI-H226 lung; 32.3% in the experiment on NCI-H322M lung; 15.7% in the experiment on HOP-62 NSCLC; 3.1% (active) with NCI-H460 lung; -19% (active) with NCI-H522 lung. The growth is 11.4% in the experiment on A549/ATCC NSCLC, 19.6% in the experiment on 786-0 renal, -70.3% (active) in the experiment on COLO 205 colon and 12.1% in the experiment with DU-145 prostate.
For `Cc1ccc(NC(=O)CSc2nc3ccccc3c(=O)n2CCc2ccccc2)c(C(=O)O)c1`, the growth in the experiment on NCI-H23 lung was 101%; with NCI-H226 lung it was 101%; in the experiment on NCI-H322M lung, 90.9%; in the experiment with HOP-62 NSCLC it was 94.4%; in the experiment on NCI-H460 lung, 110%; with NCI-H522 lung it was 90.1%. Further, the growth in the experiment on A549/ATCC NSCLC was 98%; in the experiment with 786-0 renal it was 90.5%; in the experiment with COLO 205 colon, 103%; in the experiment with DU-145 prostate it was 117%.
For `CC(C)N(CCNc1nc(C(Cl)(Cl)Cl)nc2cc(Cl)ccc12)C(C)C`, the growth was -0.581% (active) in the experiment with NCI-H23 lung; 0.531% (active) in the experiment with NCI-H226 lung; 33.5% in the experiment with NCI-H322M lung; -41.4% (active) with HOP-62 NSCLC; -45.6% (active) with NCI-H460 lung; -68.4% (active) with NCI-H522 lung. For the same molecule, the growth is -41.6% (active) in the experiment on A549/ATCC NSCLC, -76.4% (active) in the experiment on 786-0 renal, -89.8% (active) in the experiment with COLO 205 colon and -15% (active) with DU-145 prostate.
With `COc1ccc2c(c1)sc1nc(-c3ccccc3)c(-c3ccc(O)c(OC)c3)n12`, the growth is 88.2% in the experiment with NCI-H23 lung; 94.1% with NCI-H226 lung; 89.7% in the experiment on NCI-H322M lung; 79.1% in the experiment with HOP-62 NSCLC; 69.8% in the experiment on NCI-H460 lung; 76.4% in the experiment with NCI-H522 lung. Besides, the growth in the experiment on A549/ATCC NSCLC is 64.2%; in the experiment with 786-0 renal it was 84.9%; in the experiment on COLO 205 colon, 71.4%; in the experiment on DU-145 prostate it was 107%.
For the molecule `CCOC(=O)C(CSC(c1ccccc1)(c1ccccc1)c1ccccc1)NC(=O)C(CSC(c1ccccc1)(c1ccccc1)c1ccccc1)NC(c1ccccc1)(c1ccccc1)c1ccccc1` (stereo not given), the growth in the experiment with NCI-H23 lung is 116%; in the experiment with NCI-H226 lung, 93.5%; with NCI-H322M lung, 101%; in the experiment with HOP-62 NSCLC it was 101%; with NCI-H460 lung, 106%; in the experiment with NCI-H522 lung, 99.4%. Moreover, the growth was 95.1% in the experiment with A549/ATCC NSCLC, 104% with 786-0 renal, 112% in the experiment on COLO 205 colon and 115% in the experiment with DU-145 prostate.
As for `CC1(C)N=C(N)N=C(N)N1c1ccc(CCc2ccccc2)c(Cl)c1`, the growth is 21.4% with NCI-H23 lung; 32.4% in the experiment on NCI-H226 lung; 28.7% in the experiment on NCI-H322M lung; 26.3% with HOP-62 NSCLC; 10.1% in the experiment on NCI-H460 lung; 1.84% (active) in the experiment with NCI-H522 lung. Moreover, the growth in the experiment on A549/ATCC NSCLC was 10.4%; with 786-0 renal, 20.3%; in the experiment on COLO 205 colon it was 16%; in the experiment with DU-145 prostate, 27.1%.
Regarding `C=C(Cl)[C@@](Cl)(CBr)CC[C@@H](Br)C(C)(C)Cl`, the growth in the experiment on NCI-H23 lung is 83.2%; in the experiment with NCI-H226 lung it was 105%; in the experiment with NCI-H322M lung, -98.1% (active); with HOP-62 NSCLC it was -93.2% (active); with NCI-H460 lung it was -47.7% (active); in the experiment on NCI-H522 lung, 85.1%. In addition, the growth in the experiment with A549/ATCC NSCLC was -6.36% (active); with 786-0 renal, -65.5% (active); in the experiment with COLO 205 colon, -70.3% (active); in the experiment on DU-145 prostate it was -94.3% (active).
`COc1cc(-c2cc(/C=C/C(=O)c3ccc(Cl)c(Cl)c3)[nH]n2)cc(OC)c1OC`: the growth in the experiment with NCI-H23 lung was 101%; in the experiment with NCI-H226 lung it was 81.7%; with NCI-H322M lung, 62.7%; with HOP-62 NSCLC it was 75.9%; in the experiment on NCI-H460 lung it was 79.4%; in the experiment on NCI-H522 lung it was 38%. In addition, the growth in the experiment with A549/ATCC NSCLC was 88.3%; in the experiment on 786-0 renal, 69.7%; in the experiment with COLO 205 colon, 78%; in the experiment with DU-145 prostate, 62.4%.
For the molecule `CCN1CCC2(CC1)OC(c1ccccc1)C(c1ccccc1)O2` (stereo not given), the growth in the experiment on NCI-H23 lung was 106%; with NCI-H226 lung, 96.6%; in the experiment on NCI-H322M lung, 133%; in the experiment with HOP-62 NSCLC, 114%; in the experiment with NCI-H460 lung it was 118%; with NCI-H522 lung, 116%. Also, the growth with A549/ATCC NSCLC is 105%; in the experiment with 786-0 renal, 92.7%; in the experiment on COLO 205 colon, 106%; in the experiment with DU-145 prostate it was 115%.
On to `OCC1OC(n2cnc3c(N/N=C\c4ccccn4)ncnc32)C(O)C1O` (stereo not given), for which the growth was 27.1% in the experiment with NCI-H23 lung; 11.3% in the experiment on NCI-H226 lung; 7.28% (active) in the experiment with NCI-H322M lung; 10% in the experiment on HOP-62 NSCLC; 1.62% (active) in the experiment with NCI-H460 lung; 38.7% in the experiment on NCI-H522 lung. The growth was 24.6% in the experiment with A549/ATCC NSCLC, 16.2% in the experiment on 786-0 renal, 22.7% in the experiment with COLO 205 colon and 17.7% with DU-145 prostate.
